Sm TGR inh: qHTS Assay for the Inhibitors of Schistosoma Mansoni Peroxiredoxins. Schistosoma mansoni thioredoxin glutathione reductase (TGR), Q962Y6. purified TGR, DTNB reduction, TNB absorbance 405 nm. Potency, µM (doses to about 114 µM), for inactives: top-dose activity change, negative = inhibition, usual class: inhibitors. 360,000 tested, 3% active; active = well fitted inhibition curve with a large enough effect; inconclusive = small, poorly fitted or top-dose-only effect; inactive = no such curve, though single readings can be large or run the other way; also: % is scaled to controls: 0 for no effect and ±100 for the full control effect; nearly all actives have a fitted effect of over 60% in size
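First, TGR (20 nM dispensed) and NADPH were mixed with compound. Second, a 15 min room-temperature incubation followed. Third, further NADPH and then DTNB were added to start the reaction. Finally, TNB absorbance was monitored kinetically.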
SARS PLP yeast: qHTS of Yeast-based Assay for SARS-CoV PLP. S. cerevisiae expressing SARS-CoV PLpro, growth rescue. 330,000 tested, 0.19% active. Potency, µM (series often up to 32.9 µM), inactives show at the top dose activity, positive = growth rescue, hits mostly activators; calls by dose curve; also: 0% is about no effect; nearly all actives have a fitted effect of over 55% in size
The depositor's hits bear a star; ? = inconclusive; · = no result shown. Only some compounds are listed: those with a hit (about 3% of all), similar ones and a draw of the others. Potency is read from the fitted curve at half-maximal effect.

SMILES	Sm TGR inh	SARS PLP yeast
O=C(N/N=C/c1cc(Br)c(Br)o1)c1ccc2c(c1)OCCO2	11µM*	1%
CCN(CC)Cc1c(O)ccc2c(-c3ccccc3)cc(=O)oc12	-36%	-1%
CCN(CC)c1cc2c(cc1F)c(=O)c(S(=O)(=O)c1ccc(OC)cc1)cn2CC	-14%	·
COc1ccc(CCNC(=O)CSc2ccc(-c3ccccc3)nn2)cc1	-3%	-6%
Cc1ccc(-c2cc(-c3ccc(C)o3)nc(N)c2C#N)cc1	3.2µM*	-27%
O=[N+]([O-])c1ccccc1S(=O)(=O)N1CCN(Cc2cc3c(cc2O)OCO3)CC1	0.56µM*	2%
O=C(CCc1ccc(O)c(O)c1)N/N=C/c1ccc2c(c1)OCO2	11µM*	1%
CCn1c(=O)c2cc(C(=O)Nc3cc(C)c(Cl)cc3OC)sc2c2ccccc21	40%	·
O=C(Nc1ncc(S(=O)(=O)c2ccc([N+](=O)[O-])cc2)s1)c1ccc2ccccc2c1	-2%	-12%
O=c1[nH]c(=O)n(-c2cccc(Cl)c2)c(O)c1/C=N/c1ccccn1	79µM*	6%
CC(=O)c1ccc(NC(=O)c2noc3c2CCC3)cc1	40µM*	1%
O=C(Nc1ccccc1N1CCCC1)c1ccco1	?	5%
NC(CSCc1cccc(Br)c1)C(=O)O (centres undefined)	40µM*	-4%
Cc1cc(-c2ccccc2)[nH]c(=O)c1C#N	-2%	3%
Cc1ccc(-c2ccc(C3C(C#N)=C(N)Oc4n[nH]c(C)c43)o2)cc1 (centres undefined)	-16%	-29%
NC1=NC(=O)/C(=C\c2ccco2)S1	3.2µM*	1%
Cc1noc(/C=C/c2ccco2)c1S(=O)(=O)N1CCC(C(=O)N2c3ccccc3CC2C)CC1 (centres undefined)	40µM*	16%
O=C(NCc1cccs1)c1ccc(Cn2c(SCc3cccc(F)c3)nc3cccnc32)cc1	1%	·
N#Cc1sc2nc(C3CC3)cc(-c3ccccc3)c2c1N	9%	8%
COc1ccccc1NC(=O)Cn1c(=O)n(-c2cccc(C)c2)c(=O)c2c1c1cc(C)ccc1n2C	1%	·
O=C1N=C(N2CCN(c3ccccc3)CC2)S/C1=C/c1ccco1	?	-3%
O=C(CCSc1ccc(Cl)cc1)c1cccs1	2.2µM*	-1%
CC(=O)NNc1nc(-c2ccc(C)cc2)cs1	?	4%
Oc1ccc(C(c2nnnn2CCc2ccccc2)N2CCN(c3nc4ccccc4s3)CC2)cc1 (centres undefined)	8.9µM*	5%
Oc1c(Br)cc(Br)cc1/C=N/c1nccs1	4µM*	1%
SMILES	Sm TGR inh	SARS PLP yeast
NC(=O)N\N=C/C=C/C=C/c1ccc(F)cc1	25µM*	0%
O=C(NCc1cccs1)c1ccc(CSc2nc3ccncc3n2Cc2ccccc2)cc1	-9%	·
CC(=O)Nc1ccc(NC(=O)c2ncoc2-c2ccco2)cc1	-5%	·
COc1ccccc1CNC(=O)C1CCCN(S(=O)(=O)c2ccc3c(c2)oc(=O)n3C)C1 (centres undefined)	2%	·
O=C(NCCc1ccccc1)c1cc(-c2ccccc2)nc2n[nH]c(-c3ccccc3)c12	12%	·
COc1ccc(CCNC(=O)c2ccc(-c3ccc([N+](=O)[O-])cc3)o2)cc1OC	40µM*	8%
Cc1nc(NC(=O)/C=C/c2ccco2)sc1C	50µM*	-20%
N#CCCn1cc(C(=O)Nc2ccc(C(=O)O)cc2)c(-c2cccc(Br)c2)n1	100µM*	1%
CC(=O)c1cccc(NC(=O)c2noc3c2CSc2ccccc2-3)c1	11µM*	·
CCS(=O)(=O)N1CC(=O)N(c2cccc(Cl)c2C)C(C)(C(=O)NC2CCCCC2)C1 (centres undefined)	5%	·
Cc1cc(=O)n(Cc2cccc(Cl)c2)c2c1c(C)nn2-c1ccccc1	-3%	·
CC1(C)CC(=O)C(C=NCCN2CCN(C3CC(=O)N(c4ccc(Br)cc4)C3=O)CC2)=C(O)C1 (centres undefined)	50µM*	-4%
O=C(Nc1cccc2ncccc12)c1ccc(Br)c([N+](=O)[O-])c1	3%	10%
CC1CCN(C(=O)Cn2ncc3c4ccccc4n(Cc4ccc(Cl)cc4)c3c2=O)CC1	-1%	·
O=C(OCc1cc(Cl)ccc1OC(F)F)c1cncc(Br)c1	7%	-13%
O=[N+]([O-])C1=CC=C2C(=NC3(CCCCC3)N2O)C1=NC1CCCCC1	?	1%
COc1ccc2cc(CNc3ccc(C)cc3)c(=O)n(CC(=O)Nc3cccc(Cl)c3C)c2c1	0%	·
COc1ccc(CNC(=O)Cc2c(C)c3c(cc(C)c4c(C)c(C)oc43)oc2=O)cc1OC	-1%	·
CCCc1nc2sc3ccccc3c(=O)c2c(=O)n1Cc1ccco1	35µM*	3%
O=C(COc1ccc([N+](=O)[O-])cc1)Nc1nc2c(s1)CCCC2	1%	·
O=C(/C=C/c1ccco1)N1CCCC(c2ccccc2)C1 (centres undefined)	·	-2%
O=C(NNC(=S)NCc1ccco1)c1ccc(S(=O)(=O)N2CCOCC2)cc1	0%	1%
Cc1ccc(-n2ncc3c(NCCC4=CCCCC4)ncnc32)cc1C	-3%	·
CCCOc1ccc(CN(C(=O)Cc2coc3ccc(CC)cc23)C2CCS(=O)(=O)C2)cc1 (centres undefined)	-4%	·
N#Cc1ccccc1NC(=O)CSc1ncn[nH]1	4%	·
SMILES	Sm TGR inh	SARS PLP yeast
CCc1ccc(C(=O)NC(Cc2c[nH]c3ccccc23)C(=O)OCC(=O)c2ccc(Br)cc2)cc1 (centres undefined)	8%	·
COc1cccc(NC(=O)C2CC(=O)N(c3ccc(Br)cc3)C2)c1 (centres undefined)	-1%	·
CC(=O)N1CCCc2cc(S(=O)(=O)N3CCN(c4ccccc4F)CC3)ccc21	12%	·
CCOC(=O)c1ccccc1NC(=O)Cc1c(C(=O)O)c(C)cn1C	-7%	·
Cc1nc(S/C(=C\c2ccc(OCc3ccccc3Cl)cc2)C(=O)O)n[nH]1	-9%	1%
COc1ccc(/C=C\c2onc(C)c2S(=O)(=O)N2CCC(C(=O)Nc3ccccc3OC)CC2)cc1	-7%	·
CCCSc1nsc(SCCC)c1C#N	-25%	8%
CCOC(=O)c1c(C)[nH]c(C)c1S(=O)(=O)N1CCC(C(=O)N2CCN(c3cccc(C)c3)C(C)C2)CC1 (centres undefined)	-17%	·
CCCCOC(=O)c1ccc(Nc2ncnc3[nH]ncc23)cc1	-3%	·
Cc1cn2c(=O)cc(COc3cccc(NC(=O)c4ccccc4Cl)c3)nc2s1	-8%	·
CCOc1cc(C(=O)NC(=S)Nc2cccnc2)cc(OCC)c1OCC	50µM*	11%
COc1ccc(/C(C)=N/Nc2ccccc2Cl)c(O)c1	14µM*	0%
Cc1ccc2sc(N(Cc3cccnc3)C(=O)Cc3ccccc3)nc2c1C	5%	·
Cc1oc(C)c2c(=O)ccc3c(c12)OC(N)=C(C#N)C3c1ccc(F)cc1 (centres undefined)	18µM*	8%
COc1cc(OC)c(NC(=O)C(C)n2nc(-c3ccc(C)cc3)c3c(c2=O)CCCC3)cc1Cl (centres undefined)	5%	·
O=[N+]([O-])c1cc(-c2ccc([As](=O)(O)O)cc2)ccc1[As](=O)(O)O	8.9µM*	3%
COc1cc(OC)c(NC(=O)c2nn(C)c3c2COc2ccccc2-3)cc1Cl	0.71µM*	·
COc1ccc(Br)cc1/C=c1\sc2nc(-c3ccco3)nn2c1=O	13µM*	-9%
CS(=O)(=O)c1nc2ccccc2n1Cc1ccccc1	-2%	1%
CC(C)Oc1ccc(C(=O)N2CCCCC2CCN2CCCCC2)cc1 (centres undefined)	-6%	·
COc1ccc(CNC(=O)c2ccc(Cn3c(=O)c4cccn4c4cccnc43)cc2)c(OC)c1	-5%	·
CCN(CC)c1ccc(CNc2ccc3c(c2)ncn3CC)cc1	?	2%

Source: PubChem (National Center for Advancing Translational Sciences (NCATS))
